PubChem BioAssay (NCI)
The panel holds about 83,000 compounds, 20% with a hit somewhere; the sample as a whole holds those more often.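 Activity criterion: percent growth below 10, measured after cells in 96-well plates were exposed to a single compound concentration for 48 hours.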 A number with no mark means an inactive call. The source made the active and inactive calls.

The compounds below were run on COLO 205 colon (assay: NCI-60 one-dose screen, 48 h (100 = growth as untreated, 0 = no growth, -100 = all killed)). Conditions: 10 µM unless noted.
Description: Cells are grown in 96 well plates and exposed to the test compound for 48 hours. Compounds are tested at a single concentration, which is 10^-5 M for most compounds. The reported endpoint is percent growth (GI% or GIPRCNT), where numbers from 0 - 100% represent growth inhibition, and numbers from -100% - 0 represent cell death. For example, a value of 40 represents 60% growth inhibition. A value of 0 means no net growth occurred over the course of the experiment. A value of -40 indicates 40% of cells at the beginning of the experiment died by the end of the experiment. A value of -100 means all cells are dead at the end of the experiment.
NCI-60 Human Tumor Cell Lines Screen was performed using the standard one-dose NCI protocol, which is described in more detail at https://dtp.cancer.gov/discovery_development/nci-60/default.htm.
Compounds with GIPRCNT values below 10 were considered active. Activity score was based on GIPRCNT using the following formula: […]
Score is 0 for GIPRCNT values of 100 or above, 50 for GIPRCNT values of 0, and 100 for GIPRCNT values of -100.

Row | Compound | growth
1 | COC(=O)[C@]12CCC(C)(C)C[C@H]1[C@H]1C(=O)C[C@@H]3[C@@]4(C)C[C@@]5(CC(C)(C)[C@@H]4CC[C@@]3(C)[C@]1(C)CC2)OO[C@@](C)(C(F)(F)F)O5 | 134%
2 | Oc1c(CCl)cc(Cl)cc1CCl | 109%
3 | O=C(N/N=C\c1ccc(N(CCCl)CCCl)cc1)c1cccc([N+](=O)[O-])c1 | 102%
4 | N#C[Se]CCN1C(=O)c2ccccc2C1=O | 61.6%
5 | Cn1cc(C=O)c2nccnc21 | 109%
6 | Clc1cccc(NCOOC2(OOCNc3cccc(Cl)c3)CCCCC2)c1 | 96.6%
7 | CC1(C)CN1P(=O)(N1CC1(C)C)N1CC1(C)C (stereo not given) | 107%
8 | O[C@H](CN1CC1)[C@@H](O)CN1CC1 | 76.7%
9 | N#CC1C(C#N)C2CCC1C1C2N1c1ccccc1 (stereo not given) | 103%
10 | O=C1C2C(C(=O)[N]1[Hg][c]1cccs1)C1(Cl)C(Cl)=C(Cl)C2(Cl)C1(Cl)Cl (stereo not given) | -71.4% (active)
11 | COc1cc2c(=O)n(C3CCCCCCC3)c3c4cc[nH]c4ncc3c2cc1OC | 58.5%
12 | C#Cc1ccc2c(c1)C(c1ccccc1F)=NCC(=O)N2C | 18.4%
13 | COc1cc(C=Nc2cccc(C(=O)O)c2)ccc1N(CCCl)CCCl | 67.1%
14 | CCc1ccccc1[C@@H]1C[C@]2(C)CCO[C@@H]2OO1 | 118%
15 | CC[C@]12C=CCN3CC[C@]4(C(=C(C(=O)OC)C1)Nc1cc(OC)c(OC(C)=O)cc14)[C@@H]32 | -22.8% (active)
16 | O=P(Oc1ccc(Cl)cc1)(N1CC1)N1CC1 | 94.6%
17 | CCn1c2ccccc2c2cc(C(=O)c3ccc(C)c4ccccc34)ccc21 | -16.3% (active)
18 | NC(=O)CNc1ccc([As]=[As]c2ccc(NCC(N)=O)cc2)cc1 (stereo not given) | 76.8%
19 | CN1CC(=O)N(O)C1(C)c1cccnc1 (stereo not given) | 111%
20 | CCCOC(=O)N[C@H]1CCc2c(Br)c(OC)c(OC)c(OC)c2-c2ccc(SC)c(=O)cc21 | -31.9% (active)

Row | Compound | growth
21 | COC(=O)[C@@H](C)C[C@H](Cc1ccccc1)NC(=O)c1cccc([C@@H](C[C@H](C(C)C)N(C)C(=O)[C@@H](NC(=O)[C@H]2CCCCN2C)C(C)C)OC(C)=O)n1 | -54.5% (active)
22 | CCOC(=O)[C@@H](C)C[C@H](Cc1ccccc1)NC(=O)c1csc([C@@H](C[C@H](C(C)C)N(C)C(=O)[C@@H](NC(=O)[C@H]2CCCCN2C)C(C)(C)C)OC(C)=O)n1 | -75.6% (active)
23 | COC(=O)[C@@]1(C)CC[C@]2(C)CC[C@]3(C)C4=CC=C5C(=CC(=O)C(O)=C5C)[C@]4(C)CC[C@@]3(C)[C@@H]2C1 | -77.2% (active)
24 | CCCCCCCCCCCCCCCCCC1OC[C@H](COC(=O)O[C@@H](C(=O)O[C@H]2C[C@@]3(O)[C@@H](OC(=O)c4ccccc4)[C@@H]4[C@]5(OC(C)=O)CO[C@@H]5C[C@H](O)[C@@]4(C)C(=O)[C@H](OC(C)=O)C(=C2C)C3(C)C)[C@@H](NC(=O)c2ccccc2)c2ccccc2)O1 (stereo not given in full) | 13.3%
25 | [Cl][Hg][c]1cc(Br)cc(Br)c1 | 91%
26 | CCCCNC(c1ccc(Cl)cc1)C(O)c1ccc(Cl)cc1 (stereo not given) | -71.4% (active)
27 | Cc1cnc(/C=C/C(=O)O)cc1-c1cc2c(cc1C)C(C)(C)CCC2(C)C | 102%
28 | O=[N+]([O-])c1c(Br)sc(Br)c1[N+](=O)[O-] | -77.7% (active)
29 | CS(=O)(=O)CCN1CC2CCCC(C2)C1 | 99%
30 | CC(C)OC(=O)[C@H](C)NP(=O)(Oc1ccccc1)C1CCCN(O)C1=O (stereo not given in full) | 93.1%
31 | Clc1cccc(Cl)c1Cl | 122%
32 | Cc1c(NS(=O)(=O)c2ccccc2)ccc([N+](=O)[O-])c1Cl | 109%
33 | Cc1ccc(C(=O)NCCCOc2ccc(N3C(N)=NC(N)=NC3(C)C)cc2Cl)cc1S(=O)(=O)F | 87.7%
34 | C[C@]12CCc3sc(NCCc4ccccc4)nc3C1=CC[C@@H]1[C@@H]2CC[C@]2(C)C(=O)CC[C@@H]12 | 90.6%
35 | COc1ccc(C(=O)c2sc3nc4c(cc3c2N)N2CCC4CC2)cc1OC | 97.1%
36 | CN1CCC(O)(c2ccc(F)cc2)C(C(=O)c2ccc(F)cc2)C1 (stereo not given) | 115%
37 | CC(=O)O[C@H](C[C@H](C(C)C)N(C)C(=O)[C@@H](NC(=O)[C@H]1CCCN1C)C(C)C)c1nc(C(=O)N[C@@H](Cc2ccccc2)C[C@H](C)C(=O)O)c(C)s1 | -63.2% (active)
38 | CCCCCCC(=O)NC1=C(N2CC2)C(=O)C(NC(=O)CCCCCC)=C(N2CC2)C1=O | 3.58% (active)
39 | C[C@]12CCc3sc(-c4ccccc4O)nc3C1=CC[C@@H]1[C@@H]2CC[C@]2(C)C(=O)CC[C@@H]12 | 108%
40 | COC(=O)[C@@H](C)C[C@H](Cc1ccc2ccccc2c1)NC(=O)c1csc([C@@H](C[C@H](C(C)C)N(C)C(=O)[C@@H](NC(=O)[C@H]2CCCCN2C)C(C)C)OC(C)=O)n1 | -37.9% (active)
